Assay outcomes deposited in PubChem BioAssay by several laboratories.
Bim-Mcl-1 = disrupts Bim peptide binding to human Mcl-1. Q07820. AID 1009. 190,000 compounds, 0.1% hits. inhibition, % at 10 µM. Bead-based flow cytometry, Bim peptide-Mcl-1 binding; in the data active = inhibition above about 40%
Mcl1 Noxa PPI = disrupts binding of human Mcl-1 to Noxa peptide; TR-FRET Mcl-1/Noxa peptide binding, 2 h; inhibition, % at 21.7 µM; 220,000 compounds, 1.5% hits;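 active = compounds that cut the protein-peptide binding signal by more than 50% relative to plate controls in a single-dose test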;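 also: His-tagged Mcl-1 with rhodamine Noxa BH3 peptide and terbium anti-His antibody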
Mcl1-Bid inh = Mcl-1/Bid interaction inhibition. Q07820. TR-FRET Mcl-1/Bid-Dy647 peptide binding, 1536-well. inhibition, % at 21.7 µM. 220,000 compounds, 0.97% hits;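 active = compounds that cut the binding signal by more than half at the single screening dose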;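 also: His-tagged Mcl-1 with europium anti-His antibody binding Bid BH3 peptide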
MCL1-BIM inh = disrupts human MCL1 binding to BIM-BH3 peptide; GST-MCL1 / FITC-Bim-BH3 fluorescence polarization; Q07820; inhibition, % at 10.9 µM; 320,000 compounds, 0.68% hits;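 active = inhibition above the mean inhibition of all tested compounds plus 3 SD, set per campaign, cut at about 40% in these data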;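 also: higher means more loss of mP so more displacement of Bim peptide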
GLD-1 RNA inh = GLD-1-TGE RNA interaction inhibition (C. elegans) | Q17339 | inhibition, % at 5.96 µM | purified GLD-1 + fluorescein TGE RNA, fluorescence polarization | 320,000 compounds, 0.44% hits;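 active = percent inhibition above a per-plate cutoff, the plate mean of test compounds plus 3 SD, cut at about 30% in these data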
Target sequence (Q17339 whole entry, looked up): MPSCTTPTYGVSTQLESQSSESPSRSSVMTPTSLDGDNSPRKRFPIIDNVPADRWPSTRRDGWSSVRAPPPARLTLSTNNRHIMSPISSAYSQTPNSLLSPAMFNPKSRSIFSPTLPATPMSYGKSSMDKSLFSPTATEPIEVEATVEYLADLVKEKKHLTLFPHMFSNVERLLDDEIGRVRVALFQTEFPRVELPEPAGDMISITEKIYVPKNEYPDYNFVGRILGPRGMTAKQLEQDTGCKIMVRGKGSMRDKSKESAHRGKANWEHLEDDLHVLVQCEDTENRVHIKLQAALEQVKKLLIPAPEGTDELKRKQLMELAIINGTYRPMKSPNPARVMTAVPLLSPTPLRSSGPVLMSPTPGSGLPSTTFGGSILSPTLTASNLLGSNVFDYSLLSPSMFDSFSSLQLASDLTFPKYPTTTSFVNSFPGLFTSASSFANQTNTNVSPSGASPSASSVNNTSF
Bcl-xL primary = inhibitors of human Bcl-xL. Q07817. GST-Bcl-xL / FITC-Bim BH3 peptide fluorescence polarization. inhibition, % at 10.9 µM. 320,000 compounds, 0.7% hits. AID 2129;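 active = inhibition above the mean of all tested compounds plus 3 SD, cutoff set per campaign, cut at about 30% in these data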;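 also: inhibitors lower millipolarization by displacing the labeled peptide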
Bcl-xL conf = counter-screen for MCL1 inhibitors: confirmation of human Bcl-xL inhibitors; shares compounds with MCL1-BIM inh; inhibition, % at 10.9 µM; GST-Bcl-xL / FITC-Bim BH3 peptide FP binding; 1,700 compounds, 54% hits;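 active = inhibition above a cutoff equal to the mean inhibition of all tested compounds plus 3 SD, cut at about 30% in these data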
MCL1 BIM confirm = confirmation of human MCL1 and BIM-BH3 interaction inhibitors. shares compounds with MCL1-BIM inh. GST-MCL1 / FITC-Bim-BH3 fluorescence polarization. inhibition, % at 10.9 µM. 1,700 compounds, 61% hits;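 active = inhibition above the average of all tested compounds plus 3 SD, cut at about 40% in these data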
A number is an active result; 0 = inactive; - = not tested or not shown; + = active, no number. Sampled rows, rich in hits. Any-hit rate of the full collection: about 2.3%.

SMILES	Bim-Mcl-1	Mcl1 Noxa PPI	Mcl1-Bid inh	MCL1-BIM inh	GLD-1 RNA inh	Bcl-xL primary	Bcl-xL conf	MCL1 BIM confirm
CN(Cc1c(F)cccc1Cl)C(=O)C1=CC=CN2CCS(=O)(=O)N=C12	-	-	-	-	0	-	-	-
CC(C)(C)c1ccc(C(=O)Nc2cccc3ncccc23)cc1	-	-	-	90	64	81	116	143
CN1CC=C2C(C#N)=C(N)C(C#N)(C#N)[C@H](c3ccoc3)[C@H]2C1	0	0	0	175	99	146	111	+
COC(CNC(=O)c1ccc2c3c(onc13)-c1ccccc1C2=O)OC	-	70	0	+	+	+	+	+
C(=N\Nc1cc(N2CCCCC2)ncn1)/c1ccco1	-	-	-	0	0	0	-	-
COc1ccc2c(c1)CCN1C2CCN2C(=O)CCC21 (stereo not given)	-	0	0	56	0	45	0	0
Cc1nc2nc(-c3cccs3)cn2nc1C	0	62	0	113	72	106	100	127
CC1CC(C)CN(S(=O)(=O)c2ccc(C(C)(C)C)cc2)C1 (stereo not given)	0	0	0	0	0	0	-	-
CCN(CC)CC(O)Cn1c(C)c(-c2ccccc2)c2cc([N+](=O)[O-])ccc21 (stereo not given)	-	-	-	0	0	0	-	-
CC(=O)N1CCc2c(sc(NC(=O)c3ccc4c(c3)OCCO4)c2C#N)C1	0	0	0	0	0	0	-	-
N#CC1=C(N)C(C#N)(C#N)[C@H](c2ccoc2)[C@H]2CN(Cc3ccccc3)CC=C12	0	0	0	125	75	114	106	120
Cc1cc(Nc2ccccc2C(=O)O)nc2nc3ccccc3c(=O)n12	0	0	0	0	0	0	-	-
COc1ccc(C2C=C(c3ccccc3)Nc3nc(NC(C)=O)nn32)cc1 (stereo not given)	0	0	0	60	40	58	59	80
O=C(CSc1ccc(Cl)cc1)c1ccco1	0	0	0	64	0	0	0	75
CC(C)NC(=O)c1ccc(CNC(=O)OCC(F)(F)F)cc1	0	0	0	0	0	0	-	-
COC(=O)COc1ccc(S(=O)(=O)NCc2ccccn2)cc1	-	-	-	0	0	0	-	-
COc1ccccc1C(=O)Oc1ccc2c(c1)O/C(=C\c1ccncc1)C2=O	0	0	0	141.6	100.9	123.1	31.9	52.4
COc1ccc(N2CCN(C(=O)C3CCN(S(=O)(=O)c4ccc5c(c4)oc(=O)n5C)CC3)CC2)cc1	-	-	-	0	0	0	-	-
O=C1CC(c2ccc(O)c(O)c2)Oc2c1ccc(O)c2O (stereo not given)	-	106	0	70	0	0	0	78
Cc1ccc(C2C3CN(C(C)C)CC=C3C(C#N)=C(N)C2(C#N)C#N)cc1 (stereo not given)	0	0	0	116	109	109	59	104
COc1ccccc1CNC(=O)CN1C(=O)c2cccc(N)c2C1=O	-	-	-	107	103	93	43	54
O=C1c2ccccc2-c2onc3ccc(NCc4ccco4)c1c23	0	0	57	199	165	165	162	188
Cc1cccc(C(=O)N2CCN(Cc3nc4sc5c(c4c(=O)[nH]3)CCCC5)CC2)c1	-	-	-	0	0	0	-	-
O=C(CCc1ccc(S(=O)(=O)N2CCOCC2)cc1)N/N=C/c1ccc(O)c(O)c1O	0	73.0	0	46.2	0	0	0	58.7
CC1CC(=O)c2c(cc3c(-c4c(O)cc(O)c5c(O)c6c(cc45)OC(C)CC6=O)c(O)cc(O)c3c2O)O1 (stereo not given)	0	93	0	76	0	44	0	0
SMILES	Bim-Mcl-1	Mcl1 Noxa PPI	Mcl1-Bid inh	MCL1-BIM inh	GLD-1 RNA inh	Bcl-xL primary	Bcl-xL conf	MCL1 BIM confirm
Oc1ccccc1-c1nc(NCCN2CCOCC2)c2ccccc2n1	0	0	0	0	0	0	-	-
O=C(NC1CC2CCCC(C1)N2C(=O)Nc1ccc(F)cc1)c1ccccc1 (stereo not given)	-	-	-	0	0	0	-	-
COc1ccccc1CCC(=O)Nc1ccc(S(=O)(=O)Nc2nccs2)cc1	-	-	-	0	0	0	-	-
COC(=O)CCCC1=CC2=CC(=O)C(C)(O)C(=O)C2=CO1 (stereo not given)	-	-	-	0	0	0	-	-
CCCC1=NN2C(=N)/C(=C\c3ccc(SCc4ccco4)o3)C(=O)N=C2S1	0	84	0	80	0	70	0	0
CC1(C)Cc2c(c(-c3ccco3)nc3sc4c(NCCCO)ncnc4c23)CO1	-	0	0	0	0	0	-	-
CN(C)c1ccc(S(=O)(=O)c2ccc(Cl)cc2)cc1	0	0	0	0	0	0	-	-
Cc1[nH]c(=S)c(C#N)c(-c2ccccc2)c1C(=O)Nc1ccccc1	-	0	0	0	0	0	-	-
COC(=O)C1=C(CSc2nc3c(cc2C#N)CN(C)CC3)OC(N)=C(C#N)C1c1ccccc1F (stereo not given)	0	0	0	100	48	86	0	0
COc1ccc(C(=O)NCc2nnc(SCC(=O)NCc3ccco3)o2)cc1OC	-	-	-	0	0	0	-	-
O=C(Nc1ccccc1)Nc1nc(-c2ccccc2)cs1	-	0	0	0	0	0	-	-
CCOC(=O)N1CC=C2C(C#N)=C(N)C(C#N)(C#N)[C@H](c3ccc(OCC)c(OCC)c3)[C@H]2C1	0	0	0	0	0	0	-	-
